Source: PubChem BioAssay (EPA / NIEHS)
Activity calls are given as the source filed them. Rule for the calls: active = hit-call score of the fitted dose curve at least 0.9, where 1 is the maximum; inactive = score below 0.9.

How the values were obtained:
Settings in all cases: mRNA level, 48 h; actives raise or lower the signal
[1] = read-out: Bcl-2 (BID) gene, BID (gene 637); experiment: LTEA_HepaRG_BID: Life Technologies and Expression Analysis (LTEA) Assay for Bcl-2 (BID) gene using HepaRG (AID 2283476)
Summary of the method: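 Differentiated HepaRG cells in serum-free induction medium were exposed in duplicate for 48 h to eight half-log concentrations up to 100 uM in 0.5% DMSO. BID mRNA was quantified by qRT-PCR, normalized to ACTB, GAPDH and POLR2A.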

Caspase-3 (Homo sapiens) = Caspase-3 (Homo sapiens) (UniProt P42574); experiment: LTEA_HepaRG_CASP3: Life Technologies and Expression Analysis (LTEA) Assay for cysteine-aspartic acid protease (CASP3) using HepaRG (AID 2283477)
Chain of Caspase-3 (Homo sapiens) (P42574 whole entry, looked up): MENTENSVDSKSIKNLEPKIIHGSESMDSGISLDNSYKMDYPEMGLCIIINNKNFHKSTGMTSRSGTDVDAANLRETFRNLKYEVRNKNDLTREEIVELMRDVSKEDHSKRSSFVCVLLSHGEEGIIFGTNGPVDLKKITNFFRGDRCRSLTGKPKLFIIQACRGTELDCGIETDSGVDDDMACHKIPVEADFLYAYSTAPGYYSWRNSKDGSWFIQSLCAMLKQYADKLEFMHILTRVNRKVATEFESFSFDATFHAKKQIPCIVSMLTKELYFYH
Summary of the method: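 Transcript-level assay: CASP3 mRNA in human HepaRG after 48 h treatment, eight half-log concentrations from 100 uM in 0.5% DMSO, quantified by qRT-PCR.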

[2] = read-out: Cytochrome P450 (CYP24A1), CYP24A1 (gene 1591); experiment: LTEA_HepaRG_CYP24A1: Life Technologies and Expression Analysis (LTEA) Assay for Cytochrome P450 (CYP24A1) using HepaRG (AID 2283478)
Summary of the method: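 Gene expression of CYP24A1 by TaqMan qRT-PCR in HepaRG after 48 h treatment, highest concentration 100 uM; activity fitted in both directions relative to DMSO vehicle.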

[3] = read-out: Cytochrome P450 (CYP1A2), CYP1A2 (gene 1544); experiment: LTEA_HepaRG_CYP1A2: Life Technologies and Expression Analysis (LTEA) Assay for Cytochrome P450 (CYP1A2) using HepaRG (AID 2283479);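 for AC50: TaqMan qRT-PCR transcript level normalized to ACTB GAPDH and POLR2A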
Summary of the method: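 In duplicate wells, HepaRG cultures maintained in 0.5% DMSO were treated 48 h across an 8-point, half-log series topping at 100 uM; phenobarbital (1 mM) served as induction control. Expression was read by qRT-PCR.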

[4] = read-out: cysteine-aspartic acid protease (CASP8), CASP8 (gene 841); experiment: LTEA_HepaRG_CASP8: Life Technologies and Expression Analysis (LTEA) Assay for cysteine-aspartic acid protease (CASP8) using HepaRG (AID 2283480)
Summary of the method: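 Differentiated HepaRG cells in serum-free induction medium, 48 h exposure, eight-point half-log series from 100 uM in 0.5% DMSO, duplicates. CASP8 mRNA by qRT-PCR, normalized to ACTB, GAPDH, POLR2A; bidirectional fit versus DMSO.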

[5] = read-out: Cytochrome P450 (CYP2B6), CYP2B6 (gene 1555); experiment: LTEA_HepaRG_CYP2B6: Life Technologies and Expression Analysis (LTEA) Assay for Cytochrome P450 (CYP2B6) using HepaRG (AID 2283481)
Summary of the method: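 Human HepaRG, 48 h dosing, 0.5% DMSO vehicle, top dose 100 uM. CYP2B6 transcript by qRT-PCR, housekeeping-normalized, bidirectional curve fit.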

[6] = read-out: Cytochrome P450 2C19 (Homo sapiens) (UniProt P33261); experiment: LTEA_HepaRG_CYP2C19: Life Technologies and Expression Analysis (LTEA) Assay for CYP2C19 using HepaRG (AID 2283482)
Summary of the method: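 Endpoint: CYP2C19 mRNA change, bidirectional fit vs 0.5% DMSO. Cells: HepaRG, 48 h exposure, eight-point series topping at 100 uM. Quantitation: qRT-PCR normalized to ACTB, GAPDH, POLR2A.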

CYP2C8 (gene 1558) = experiment: LTEA_HepaRG_CYP2C8: Life Technologies and Expression Analysis (LTEA) Assay for CYP2C8 using HepaRG (AID 2283483)
Summary of the method: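 Differentiated HepaRG cells in serum-free induction medium exposed 48 h in duplicate to 8 half-log concentrations from 100 uM in 0.5% DMSO. CYP2C8 mRNA by qRT-PCR normalized to ACTB, GAPDH, POLR2A; bidirectional fit versus DMSO.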

CYP2C9 (gene 1559) = experiment: LTEA_HepaRG_CYP2C9: Life Technologies and Expression Analysis (LTEA) Assay for CYP2C9 using HepaRG (AID 2283484)
Summary of the method: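 Differentiated human HepaRG cells in serum-free induction medium were exposed 48 h to chemicals in 8-point half-log series from 100 uM (0.5% DMSO), in duplicate. CYP2C9 mRNA was measured by qRT-PCR, normalized to ACTB/GAPDH/POLR2A, with bidirectional fitting versus DMSO.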

CYP2E1 (gene 1571) = experiment: LTEA_HepaRG_CYP2E1: Life Technologies and Expression Analysis (LTEA) Assay for CYP2E1 using HepaRG (AID 2283485)
Summary of the method: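 HepaRG cells in serum-free induction medium exposed 48 h to test chemicals, 8 half-log concentrations up to 100 uM in 0.5% DMSO, duplicate. CYP2E1 mRNA by qRT-PCR, normalized to ACTB, GAPDH, POLR2A; bidirectional fit versus DMSO.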

Chain of Cytochrome P450 2C19 (Homo sapiens) (P33261 whole entry, looked up): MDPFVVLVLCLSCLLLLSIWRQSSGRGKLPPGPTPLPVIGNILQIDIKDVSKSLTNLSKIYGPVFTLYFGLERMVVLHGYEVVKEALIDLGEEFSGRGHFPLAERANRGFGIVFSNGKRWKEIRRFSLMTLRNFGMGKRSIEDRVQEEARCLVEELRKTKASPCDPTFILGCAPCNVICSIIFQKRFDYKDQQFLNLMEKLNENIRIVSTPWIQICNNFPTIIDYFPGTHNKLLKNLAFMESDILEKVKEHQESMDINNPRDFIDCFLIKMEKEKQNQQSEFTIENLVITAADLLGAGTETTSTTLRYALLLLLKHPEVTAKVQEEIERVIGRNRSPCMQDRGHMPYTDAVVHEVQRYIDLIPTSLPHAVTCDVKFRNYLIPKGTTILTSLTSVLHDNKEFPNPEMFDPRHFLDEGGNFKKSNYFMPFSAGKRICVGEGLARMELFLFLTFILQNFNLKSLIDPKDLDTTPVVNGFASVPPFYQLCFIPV

| SMILES | outcome [1] | outcome (Caspase-3 (Homo sapiens)) | outcome [2] | outcome [3] | AC50 [4] | AC50 [5] | AC50 [6] | AC50 (CYP2C8 (gene 1558)) | AC50 (CYP2C9 (gene 1559)) | outcome (CYP2E1 (gene 1571)) | AC50 [3] | outcome [4] | outcome [5] | outcome [6] | outcome (CYP2C8 (gene 1558)) | outcome (CYP2C9 (gene 1559)) | AC50 (CYP2E1 (gene 1571)) | AC50 [1] | AC50 (Caspase-3 (Homo sapiens)) |
| --- | --- | --- | --- | --- | --- | --- | --- | --- | --- | --- | --- | --- | --- | --- | --- | --- | --- | --- | --- |
| COc1cc(C=O)cc2c1[C@H](COC(N)=O)[C@]1(OC(C)=O)ON2C[C@H]2[C@@H]1N2C(C)=O | inactive | inactive | inactive | inactive | 3.89 µM (active) | 73.4 µM (active) | 0.804 µM (active) | 0.5 µM (active) | 24.2 µM (active) | inactive |  |  |  |  |  |  |  |  |  |
| c1ccc(N=Nc2ccccc2)cc1 | inactive | inactive | inactive |  |  |  |  |  |  | inactive | 50 µM (active) | inactive | inactive | inactive | inactive | inactive |  |  |  |
| Cn1cc(-c2ccccc2)c(=O)c(-c2cccc(C(F)(F)F)c2)c1 | inactive | inactive | inactive |  |  | 1.09 µM (active) | 4.63 µM (active) | 3.59 µM (active) | 0.468 µM (active) |  | 87.5 µM (active) | inactive |  |  |  |  | 11.9 µM (active) |  |  |
| CN(C)c1ccccc1 | inactive | inactive | inactive | inactive |  | 33.4 µM (active) |  |  |  | inactive |  | inactive |  | inactive | inactive | inactive |  |  |  |
| Clc1ccc(Cl)c(Cl)c1 |  |  | inactive | inactive |  |  |  |  |  |  |  | inactive | inactive | inactive | inactive | inactive | 50 µM (active) | 50 µM (active) | 50 µM (active) |
| CCOC(=O)[C@]1(c2ccccc2)Oc2ccccc2[C@@H]1N | inactive | inactive | inactive |  |  | 81.9 µM (active) | 78.2 µM (active) |  | 74.3 µM (active) |  | 15.8 µM (active) | inactive |  |  | inactive |  | 75.2 µM (active) |  |  |
| COC(=O)Nc1nc2ccccc2[nH]1 | inactive | inactive | inactive |  |  | 3.97 µM (active) |  |  |  | inactive | 31.8 µM (active) | inactive |  | inactive | inactive | inactive |  |  |  |
| CCCCCCCCCCCCCN1CC(C)OC(C)C1 (stereo not drawn) | inactive | inactive | inactive |  |  |  |  |  |  | inactive | 50 µM (active) | inactive | inactive | inactive | inactive | inactive |  |  |  |
| CCC[CH2][Sn]([Cl])([CH2]CCC)[CH2]CCC | inactive | inactive | inactive |  |  | 2.53 µM (active) | 1.37 µM (active) |  | 2.23 µM (active) |  | 1.58 µM (active) | inactive |  |  |  |  | 0.505 µM (active) |  |  |
| CCCCCOC(=O)c1ccccc1C(=O)OCCCCC | inactive | inactive | inactive | inactive |  |  |  |  |  | inactive |  | inactive | inactive | inactive |  | inactive |  |  |  |
| Nc1ccc(N=Nc2ccccc2)cc1 |  | inactive | inactive |  | 17.3 µM (active) | 13.1 µM (active) | 14.4 µM (active) |  | 14.7 µM (active) |  | 88.2 µM (active) |  |  |  |  |  | 23.7 µM (active) | 50 µM (active) |  |
| COP(=S)(OC)SCN1C(=O)c2ccccc2C1=O | inactive | inactive | inactive |  |  | 50 µM (active) |  |  |  | inactive | 22.3 µM (active) | inactive |  | inactive |  | inactive |  |  |  |
| CC(C)(C)OOC(=O)c1ccccc1 | inactive | inactive | inactive | inactive |  |  |  |  |  | inactive |  | inactive | inactive | inactive | inactive | inactive |  |  |  |
| CO[C@@H]1[C@H](OC(=O)NC(=O)CCl)CC[C@]2(CO2)[C@H]1[C@@]1(C)O[C@@H]1CC=C(C)C | inactive | inactive | inactive | inactive |  | 0.0683 µM (active) |  |  |  | inactive |  | inactive |  | inactive | inactive | inactive |  |  |  |
| O=P(OCCCl)(OCCCl)OCCCl | inactive | inactive | inactive | inactive |  | 10.2 µM (active) |  |  |  |  |  | inactive |  | inactive |  | inactive | 25.7 µM (active) |  |  |
| C[N+](C)(C)CC1CO1 (stereo not drawn) | inactive | inactive | inactive | inactive |  |  |  |  |  | inactive |  | inactive | inactive | inactive |  | inactive |  |  |  |
| CCN(CC)CCO | inactive | inactive | inactive | inactive |  |  |  |  |  | inactive |  | inactive | inactive | inactive | inactive | inactive |  |  |  |
| CC(C)(O)c1cnn2c(-c3ccc(F)c(-c4c(F)cccc4C#N)c3)cnc2n1 | inactive | inactive | inactive |  |  | 0.705 µM (active) | 0.365 µM (active) |  | 0.291 µM (active) |  | 29.7 µM (active) | inactive |  |  | inactive |  | 4.43 µM (active) |  |  |
| O=C1CCCO1 | inactive |  | inactive | inactive | 78.5 µM (active) |  |  |  |  | inactive |  |  | inactive | inactive |  | inactive |  |  | 50 µM (active) |
| N#CC(Br)(Br)C(N)=O | inactive | inactive | inactive | inactive |  |  |  |  |  | inactive |  | inactive | inactive | inactive | inactive | inactive |  |  |  |
